# Assays:
# Test in all cases: DAPPL (digital affinity profiling via proximity ligation, sequencing); 10 mM Tris-HCl pH 7.5, 50 mM NaCl, 1 mM DTT, 4% glycerol, room temperature, 30 min; GST-TFs on glutathione beads, 16-mer random dsDNA library, 0.1% formaldehyde crosslink after washing; high values mean tight binding
# [1] = biological target: T1, FLI1 (Homo sapiens, UniProt Q01543 1-452); conditions: protein: recombinant; tags: N-terminal GST; dsDNA, one strand shown
# T1 sequence: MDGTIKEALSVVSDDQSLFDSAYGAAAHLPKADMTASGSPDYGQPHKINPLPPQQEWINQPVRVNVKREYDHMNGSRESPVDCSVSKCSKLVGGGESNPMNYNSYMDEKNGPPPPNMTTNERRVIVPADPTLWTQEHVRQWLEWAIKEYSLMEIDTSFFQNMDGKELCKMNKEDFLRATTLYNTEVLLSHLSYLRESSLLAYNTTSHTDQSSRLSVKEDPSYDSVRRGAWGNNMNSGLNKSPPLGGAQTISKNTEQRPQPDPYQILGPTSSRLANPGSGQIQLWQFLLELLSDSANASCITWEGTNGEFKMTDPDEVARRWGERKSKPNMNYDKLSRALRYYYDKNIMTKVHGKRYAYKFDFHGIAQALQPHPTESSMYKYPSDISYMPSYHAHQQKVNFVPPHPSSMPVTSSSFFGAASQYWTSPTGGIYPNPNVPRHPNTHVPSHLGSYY
# Procedure, shortened: (§1)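 Binding signal is defined as a hexamer's read frequency for one factor over its frequency for the tag-only sample. To obtain reads, GST-fused human transcription factors were expressed in yeast, captured on glutathione beads, barcoded with DNA and pooled with that sample. Pools met 200 nmole of a 16-mer random double-stranded DNA library in Tris/NaCl/DTT/glycerol buffer for 30 min at room temperature before washing, 0.1% formaldehyde crosslinking, proximity ligation (BsaI/T4 ligase, 1 h, 37 °C), PCR and Illumina NextSeq500 sequencing.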
# [2] = biological target: T2, ELK1 (Homo sapiens, UniProt P19419 1-428); conditions: protein: recombinant; tags: N-terminal GST; dsDNA, one strand shown
# T2 sequence: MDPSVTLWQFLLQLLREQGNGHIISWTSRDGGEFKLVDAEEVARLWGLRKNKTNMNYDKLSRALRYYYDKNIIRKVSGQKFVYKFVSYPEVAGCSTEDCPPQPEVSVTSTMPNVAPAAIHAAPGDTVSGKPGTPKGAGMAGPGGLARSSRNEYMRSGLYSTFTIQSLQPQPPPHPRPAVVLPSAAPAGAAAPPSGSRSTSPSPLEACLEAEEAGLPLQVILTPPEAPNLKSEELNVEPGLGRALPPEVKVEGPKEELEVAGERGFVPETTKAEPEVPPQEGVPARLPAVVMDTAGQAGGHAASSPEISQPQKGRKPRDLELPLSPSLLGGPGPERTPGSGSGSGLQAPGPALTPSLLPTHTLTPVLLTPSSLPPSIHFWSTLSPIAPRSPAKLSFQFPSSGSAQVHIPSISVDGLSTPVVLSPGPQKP
# Procedure, shortened: as §1
# [3] = biological target: T3, GABPA (Homo sapiens, UniProt Q06546 1-454); conditions: protein: recombinant; tags: N-terminal GST; dsDNA, one strand shown
# T3 sequence: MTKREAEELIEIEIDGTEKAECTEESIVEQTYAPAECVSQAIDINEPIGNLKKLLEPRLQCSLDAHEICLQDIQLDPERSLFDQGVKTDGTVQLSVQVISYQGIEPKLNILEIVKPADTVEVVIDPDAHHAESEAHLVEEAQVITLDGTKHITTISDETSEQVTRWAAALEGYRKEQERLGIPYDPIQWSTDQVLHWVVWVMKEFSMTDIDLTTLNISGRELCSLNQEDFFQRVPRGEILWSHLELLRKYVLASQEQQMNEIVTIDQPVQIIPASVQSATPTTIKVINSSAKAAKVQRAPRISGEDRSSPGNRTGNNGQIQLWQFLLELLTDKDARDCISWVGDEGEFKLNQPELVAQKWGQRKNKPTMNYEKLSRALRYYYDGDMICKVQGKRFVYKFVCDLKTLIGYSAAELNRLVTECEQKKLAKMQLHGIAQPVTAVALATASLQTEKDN
# Procedure, shortened: as §1
# [4] = biological target: T4, ERG (Homo sapiens, UniProt P11308 1-479); conditions: protein: recombinant; tags: N-terminal GST; dsDNA, one strand shown
# T4 sequence: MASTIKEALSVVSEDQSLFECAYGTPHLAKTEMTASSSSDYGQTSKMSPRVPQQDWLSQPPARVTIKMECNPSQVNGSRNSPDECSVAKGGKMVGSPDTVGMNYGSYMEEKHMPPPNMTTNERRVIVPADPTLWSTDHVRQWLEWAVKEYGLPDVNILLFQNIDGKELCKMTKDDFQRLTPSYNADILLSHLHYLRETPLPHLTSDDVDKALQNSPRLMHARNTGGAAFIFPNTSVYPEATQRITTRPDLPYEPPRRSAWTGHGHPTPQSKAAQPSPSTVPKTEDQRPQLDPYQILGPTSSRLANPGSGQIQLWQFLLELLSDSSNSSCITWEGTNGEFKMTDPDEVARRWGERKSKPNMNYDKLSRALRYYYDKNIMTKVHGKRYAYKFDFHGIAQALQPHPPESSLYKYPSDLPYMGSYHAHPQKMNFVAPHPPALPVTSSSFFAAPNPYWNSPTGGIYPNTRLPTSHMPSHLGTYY
# Procedure, shortened: as §1
# [5] = biological target: ELF1 (Homo sapiens, UniProt P32519 1-619); conditions: protein: recombinant; tags: N-terminal GST; dsDNA, one strand shown
# Procedure, shortened: as §1
# [6] = biological target: T5, EHF (Homo sapiens, UniProt Q9NZC4 1-300); conditions: protein: recombinant; tags: N-terminal GST; dsDNA, one strand shown
# T5 sequence: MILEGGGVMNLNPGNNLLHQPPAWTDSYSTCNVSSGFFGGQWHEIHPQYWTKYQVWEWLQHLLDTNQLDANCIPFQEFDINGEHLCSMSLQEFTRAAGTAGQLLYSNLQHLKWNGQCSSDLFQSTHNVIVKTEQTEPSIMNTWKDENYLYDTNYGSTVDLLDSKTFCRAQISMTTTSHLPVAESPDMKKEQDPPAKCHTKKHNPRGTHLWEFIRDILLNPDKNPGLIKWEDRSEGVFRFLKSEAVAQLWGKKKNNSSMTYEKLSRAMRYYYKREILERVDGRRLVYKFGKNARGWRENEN
# Procedure, shortened: as §1
# [7] = biological target: SPI1 (Homo sapiens, UniProt P17947 1-270); conditions: protein: recombinant; tags: N-terminal GST; dsDNA, one strand shown
# Procedure, shortened: as §1
# [8] = biological target: SPIB (Homo sapiens, UniProt Q01892 1-262); conditions: protein: recombinant; tags: N-terminal GST; dsDNA, one strand shown
# Procedure, shortened: as §1
# [9] = biological target: T6, ELK3 (Homo sapiens, UniProt P41970 1-407); conditions: protein: recombinant; tags: N-terminal GST; dsDNA, one strand shown
# T6 sequence: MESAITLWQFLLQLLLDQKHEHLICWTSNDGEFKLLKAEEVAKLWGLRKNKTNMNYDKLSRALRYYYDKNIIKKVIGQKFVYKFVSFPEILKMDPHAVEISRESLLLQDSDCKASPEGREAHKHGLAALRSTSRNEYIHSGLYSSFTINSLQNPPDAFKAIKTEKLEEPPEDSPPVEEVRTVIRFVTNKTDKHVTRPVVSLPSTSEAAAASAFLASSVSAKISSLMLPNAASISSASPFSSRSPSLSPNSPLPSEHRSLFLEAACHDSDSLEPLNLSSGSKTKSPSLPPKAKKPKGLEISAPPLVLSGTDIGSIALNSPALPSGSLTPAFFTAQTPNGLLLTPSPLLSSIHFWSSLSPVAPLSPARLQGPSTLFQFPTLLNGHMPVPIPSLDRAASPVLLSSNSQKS
# Procedure, shortened: as §1
# [10] = biological target: T7, FEV (Homo sapiens, UniProt Q99581 1-238); conditions: protein: recombinant; tags: N-terminal GST; dsDNA, one strand shown
# T7 sequence: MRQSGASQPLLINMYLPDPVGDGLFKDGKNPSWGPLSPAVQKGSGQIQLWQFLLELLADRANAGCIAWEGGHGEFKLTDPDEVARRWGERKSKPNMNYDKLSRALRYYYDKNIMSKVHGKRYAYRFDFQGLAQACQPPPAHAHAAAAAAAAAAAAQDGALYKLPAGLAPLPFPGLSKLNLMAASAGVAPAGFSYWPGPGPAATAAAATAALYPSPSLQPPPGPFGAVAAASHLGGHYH
# Procedure, shortened: as §1
# [11] = biological target: ETV5 (Homo sapiens, UniProt P41161 1-510); conditions: protein: recombinant; tags: N-terminal GST; dsDNA, one strand shown
# Procedure, shortened: as §1
# [12] = biological target: HSF1 (Homo sapiens, UniProt Q00613 1-529); conditions: protein: recombinant; tags: N-terminal GST; chain copies: 3; dsDNA, one strand shown
# Procedure, shortened: as §1
# [13] = biological target: T8, SPIC (Homo sapiens, UniProt Q8N5J4 1-248); conditions: protein: recombinant; tags: N-terminal GST; dsDNA, one strand shown
# T8 sequence: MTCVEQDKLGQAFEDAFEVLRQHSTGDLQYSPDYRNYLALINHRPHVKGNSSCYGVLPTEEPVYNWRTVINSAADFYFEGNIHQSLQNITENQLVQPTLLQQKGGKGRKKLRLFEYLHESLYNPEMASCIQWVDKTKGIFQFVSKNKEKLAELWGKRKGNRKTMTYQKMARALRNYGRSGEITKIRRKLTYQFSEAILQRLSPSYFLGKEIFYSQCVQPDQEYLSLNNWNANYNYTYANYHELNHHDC
# Procedure, shortened: as §1
# [14] = biological target: ELF4 (Homo sapiens, UniProt Q99607 1-663); conditions: protein: recombinant; tags: N-terminal GST; dsDNA, one strand shown
# Procedure, shortened: as §1
# [15] = biological target: T9, ELK4 (Homo sapiens, UniProt P28324-2 1-405); conditions: protein: recombinant; tags: N-terminal GST; dsDNA, one strand shown
# T9 sequence: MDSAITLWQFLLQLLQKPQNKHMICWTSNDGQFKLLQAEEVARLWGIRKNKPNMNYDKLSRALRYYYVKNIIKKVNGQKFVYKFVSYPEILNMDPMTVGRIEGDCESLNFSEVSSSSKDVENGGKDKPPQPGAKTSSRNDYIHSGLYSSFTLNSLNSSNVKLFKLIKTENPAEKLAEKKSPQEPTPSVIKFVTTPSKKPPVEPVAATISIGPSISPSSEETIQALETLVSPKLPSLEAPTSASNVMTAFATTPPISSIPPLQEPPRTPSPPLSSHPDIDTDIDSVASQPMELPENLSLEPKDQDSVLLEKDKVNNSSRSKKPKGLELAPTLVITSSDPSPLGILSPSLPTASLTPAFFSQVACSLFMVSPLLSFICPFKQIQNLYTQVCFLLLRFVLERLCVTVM
# Procedure, shortened: as §1
# [16] = biological target: T10, ETV2 (Homo sapiens, UniProt O00321 1-342); conditions: protein: recombinant; tags: N-terminal GST; dsDNA, one strand shown
# T10 sequence: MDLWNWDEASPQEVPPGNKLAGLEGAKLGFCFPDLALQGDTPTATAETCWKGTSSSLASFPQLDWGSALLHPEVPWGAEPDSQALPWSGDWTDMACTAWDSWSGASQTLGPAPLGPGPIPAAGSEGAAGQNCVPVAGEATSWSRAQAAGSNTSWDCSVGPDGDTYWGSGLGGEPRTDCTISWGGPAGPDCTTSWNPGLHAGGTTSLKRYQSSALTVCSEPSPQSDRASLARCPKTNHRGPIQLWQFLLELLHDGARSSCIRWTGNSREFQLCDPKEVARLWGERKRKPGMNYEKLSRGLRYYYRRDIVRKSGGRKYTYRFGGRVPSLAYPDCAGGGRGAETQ
# Procedure, shortened: as §1
# [17] = biological target: T11, ELF3 (Homo sapiens, UniProt P78545 1-371); conditions: protein: recombinant; tags: N-terminal GST; dsDNA, one strand shown
# T11 sequence: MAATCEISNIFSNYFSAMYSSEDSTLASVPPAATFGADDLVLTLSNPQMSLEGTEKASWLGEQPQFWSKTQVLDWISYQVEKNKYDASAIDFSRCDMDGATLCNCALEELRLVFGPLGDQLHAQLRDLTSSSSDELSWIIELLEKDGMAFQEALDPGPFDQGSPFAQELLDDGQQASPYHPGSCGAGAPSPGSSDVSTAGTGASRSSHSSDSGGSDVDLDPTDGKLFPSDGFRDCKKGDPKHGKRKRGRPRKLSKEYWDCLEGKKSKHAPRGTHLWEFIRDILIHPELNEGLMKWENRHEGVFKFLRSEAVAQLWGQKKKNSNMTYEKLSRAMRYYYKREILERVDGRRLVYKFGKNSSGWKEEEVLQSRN
# Procedure, shortened: as §1
# [18] = biological target: CRX (Homo sapiens, UniProt O43186 1-299); conditions: protein: recombinant; tags: N-terminal GST; dsDNA, one strand shown
# Procedure, shortened: as §1
# [19] = biological target: ETV1 (Homo sapiens, UniProt P50549 1-477); conditions: protein: recombinant; tags: N-terminal GST; dsDNA, one strand shown
# Procedure, shortened: as §1
# Chain of SPIB (Q01892 whole entry): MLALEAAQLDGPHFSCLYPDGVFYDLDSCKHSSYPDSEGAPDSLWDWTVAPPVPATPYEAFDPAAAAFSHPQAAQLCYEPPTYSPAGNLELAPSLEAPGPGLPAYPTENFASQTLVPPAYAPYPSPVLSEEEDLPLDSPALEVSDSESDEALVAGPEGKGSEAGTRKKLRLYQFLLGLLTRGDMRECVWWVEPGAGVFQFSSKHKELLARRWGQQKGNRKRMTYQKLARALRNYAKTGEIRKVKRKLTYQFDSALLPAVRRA
# Chain of HSF1 (Q00613 whole entry): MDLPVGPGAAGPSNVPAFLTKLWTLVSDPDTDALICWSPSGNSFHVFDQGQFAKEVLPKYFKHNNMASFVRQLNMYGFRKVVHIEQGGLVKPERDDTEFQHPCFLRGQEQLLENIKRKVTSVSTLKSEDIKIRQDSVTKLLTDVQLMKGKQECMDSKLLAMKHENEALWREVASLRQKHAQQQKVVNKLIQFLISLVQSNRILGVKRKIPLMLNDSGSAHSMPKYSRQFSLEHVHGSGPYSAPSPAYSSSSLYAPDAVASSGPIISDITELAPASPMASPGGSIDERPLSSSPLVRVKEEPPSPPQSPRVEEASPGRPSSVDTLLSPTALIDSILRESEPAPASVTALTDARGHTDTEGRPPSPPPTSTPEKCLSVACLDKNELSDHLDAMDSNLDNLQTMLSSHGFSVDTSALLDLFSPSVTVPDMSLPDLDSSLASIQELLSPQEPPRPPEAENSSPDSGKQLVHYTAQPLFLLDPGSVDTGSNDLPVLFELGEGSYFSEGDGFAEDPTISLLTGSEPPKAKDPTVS
# Chain of ELF4 (Q99607 whole entry): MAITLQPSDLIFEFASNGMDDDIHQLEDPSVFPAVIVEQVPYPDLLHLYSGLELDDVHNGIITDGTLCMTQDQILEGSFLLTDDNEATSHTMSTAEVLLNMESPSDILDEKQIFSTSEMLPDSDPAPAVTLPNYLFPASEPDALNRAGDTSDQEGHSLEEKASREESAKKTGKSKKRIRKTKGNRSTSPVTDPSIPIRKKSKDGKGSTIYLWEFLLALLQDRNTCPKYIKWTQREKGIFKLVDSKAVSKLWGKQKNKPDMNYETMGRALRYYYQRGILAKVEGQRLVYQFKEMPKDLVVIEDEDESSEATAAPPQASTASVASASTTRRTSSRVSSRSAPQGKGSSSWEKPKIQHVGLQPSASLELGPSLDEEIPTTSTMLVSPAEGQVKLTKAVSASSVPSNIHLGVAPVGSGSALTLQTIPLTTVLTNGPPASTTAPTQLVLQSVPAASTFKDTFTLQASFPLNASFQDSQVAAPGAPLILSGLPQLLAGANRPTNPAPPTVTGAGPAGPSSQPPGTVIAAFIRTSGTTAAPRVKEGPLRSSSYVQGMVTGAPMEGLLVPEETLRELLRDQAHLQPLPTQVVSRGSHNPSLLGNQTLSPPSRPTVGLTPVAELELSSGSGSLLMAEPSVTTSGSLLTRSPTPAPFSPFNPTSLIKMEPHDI
# Chain of ETV5 (P41161 whole entry): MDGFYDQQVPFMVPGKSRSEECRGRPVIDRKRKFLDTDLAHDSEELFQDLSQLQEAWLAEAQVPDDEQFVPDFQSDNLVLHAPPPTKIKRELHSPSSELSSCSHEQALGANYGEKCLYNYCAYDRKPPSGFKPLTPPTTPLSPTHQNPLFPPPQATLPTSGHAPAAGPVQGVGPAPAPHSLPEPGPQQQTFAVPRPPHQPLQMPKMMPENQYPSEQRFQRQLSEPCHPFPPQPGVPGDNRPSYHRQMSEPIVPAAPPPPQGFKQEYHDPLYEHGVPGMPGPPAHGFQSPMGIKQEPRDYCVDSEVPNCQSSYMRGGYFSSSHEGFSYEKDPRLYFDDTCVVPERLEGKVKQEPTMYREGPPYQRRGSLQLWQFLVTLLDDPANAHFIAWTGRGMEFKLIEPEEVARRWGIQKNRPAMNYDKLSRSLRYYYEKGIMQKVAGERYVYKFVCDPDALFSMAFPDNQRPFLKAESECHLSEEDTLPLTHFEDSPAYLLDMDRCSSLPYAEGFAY
# Chain of ETV1 (P50549 whole entry): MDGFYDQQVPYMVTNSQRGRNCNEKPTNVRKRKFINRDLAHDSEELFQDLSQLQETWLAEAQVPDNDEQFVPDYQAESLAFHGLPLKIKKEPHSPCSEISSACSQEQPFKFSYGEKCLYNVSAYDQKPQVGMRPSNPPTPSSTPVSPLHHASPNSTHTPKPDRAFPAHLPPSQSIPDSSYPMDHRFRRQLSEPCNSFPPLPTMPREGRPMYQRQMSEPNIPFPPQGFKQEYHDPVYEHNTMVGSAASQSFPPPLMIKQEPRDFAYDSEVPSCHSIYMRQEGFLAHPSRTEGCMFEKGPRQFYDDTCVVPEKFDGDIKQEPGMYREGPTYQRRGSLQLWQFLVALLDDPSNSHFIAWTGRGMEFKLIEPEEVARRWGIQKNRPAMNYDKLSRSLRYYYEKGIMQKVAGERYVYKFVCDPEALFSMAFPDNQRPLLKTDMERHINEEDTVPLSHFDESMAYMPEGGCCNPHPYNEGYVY
# Chain of CRX (O43186 whole entry): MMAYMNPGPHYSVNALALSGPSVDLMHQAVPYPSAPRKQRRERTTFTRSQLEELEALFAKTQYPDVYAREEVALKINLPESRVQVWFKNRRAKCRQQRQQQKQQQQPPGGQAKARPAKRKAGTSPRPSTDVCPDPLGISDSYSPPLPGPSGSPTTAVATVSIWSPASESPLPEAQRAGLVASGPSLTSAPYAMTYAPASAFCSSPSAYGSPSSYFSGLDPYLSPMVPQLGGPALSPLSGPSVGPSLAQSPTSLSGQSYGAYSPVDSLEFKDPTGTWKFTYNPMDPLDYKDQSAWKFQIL
# Chain of ELF1 (P32519 whole entry): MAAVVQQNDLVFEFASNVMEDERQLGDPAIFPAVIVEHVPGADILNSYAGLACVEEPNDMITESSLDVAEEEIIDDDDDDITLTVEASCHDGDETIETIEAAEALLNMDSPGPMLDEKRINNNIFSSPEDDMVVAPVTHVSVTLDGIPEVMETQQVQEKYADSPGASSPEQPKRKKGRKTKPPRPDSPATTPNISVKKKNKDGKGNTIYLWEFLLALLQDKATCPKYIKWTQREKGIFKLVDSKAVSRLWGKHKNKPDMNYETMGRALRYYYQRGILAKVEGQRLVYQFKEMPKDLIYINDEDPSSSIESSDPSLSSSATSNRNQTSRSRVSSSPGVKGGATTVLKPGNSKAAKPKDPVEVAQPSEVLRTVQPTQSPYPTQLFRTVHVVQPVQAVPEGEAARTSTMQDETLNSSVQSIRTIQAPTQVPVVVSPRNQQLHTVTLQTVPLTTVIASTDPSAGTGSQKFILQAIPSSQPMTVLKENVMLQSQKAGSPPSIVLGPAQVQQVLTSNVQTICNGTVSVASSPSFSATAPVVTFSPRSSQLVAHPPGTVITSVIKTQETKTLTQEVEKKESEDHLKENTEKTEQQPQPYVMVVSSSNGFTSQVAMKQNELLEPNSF
sequence,measurement,setting,value
ATTATT,binding signal,[1],"1.14 fold enrichment (6-mer frequency, TF over GST control)"
same,binding signal,[2],"1.17 fold enrichment (6-mer frequency, TF over GST control)"
same,binding signal,[3],"1.1 fold enrichment (6-mer frequency, TF over GST control)"
same,binding signal,[4],"1.17 fold enrichment (6-mer frequency, TF over GST control)"
same,binding signal,[5],"1.13 fold enrichment (6-mer frequency, TF over GST control)"
same,binding signal,[6],"1.16 fold enrichment (6-mer frequency, TF over GST control)"
same,binding signal,[7],"1.02 fold enrichment (6-mer frequency, TF over GST control)"
same,binding signal,[8],"1.12 fold enrichment (6-mer frequency, TF over GST control)"
same,binding signal,[9],"1.14 fold enrichment (6-mer frequency, TF over GST control)"
same,binding signal,[10],"1.15 fold enrichment (6-mer frequency, TF over GST control)"
same,binding signal,[11],"1.17 fold enrichment (6-mer frequency, TF over GST control)"
same,binding signal,[12],"1.8 fold enrichment (6-mer frequency, TF over GST control)"
same,binding signal,[13],"1.2 fold enrichment (6-mer frequency, TF over GST control)"
same,binding signal,[14],"1.24 fold enrichment (6-mer frequency, TF over GST control)"
same,binding signal,[15],"1.23 fold enrichment (6-mer frequency, TF over GST control)"
same,binding signal,[16],"1.11 fold enrichment (6-mer frequency, TF over GST control)"
same,binding signal,[17],"1.1 fold enrichment (6-mer frequency, TF over GST control)"
same,binding signal,[18],"2.37 fold enrichment (6-mer frequency, TF over GST control)"
same,binding signal,[19],"1.29 fold enrichment (6-mer frequency, TF over GST control)"

# — PMC7862700, “An all-to-all approach to the identification of sequence-specific readers for epigenetic DNA modifications on cytosine”
